Results filed as inconclusive are left out. Entries that show only a call come without a potency. Calls of active or inactive are those of the source. Unless noted, calls follow the shape of the dose curve; as a rule, active = well fitted curve in the direction sought with a large enough effect; inconclusive = small, poorly fitted or top-dose-only effect, or another doubt; inactive = no such curve, though single readings can be large; an effect the other way counts as inactive or inconclusive.
Key:
[1] = biological target: Alpha-galactosidase A (Homo sapiens) (UniProt P06280); assay: Counterscreen for Glucocerebrosidase Inhibitors: qHTS Assay for Human alpha-Galactosidase at pH 4.5 (AID 992)
Method in brief: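 Fluorogenic 1536-well qHTS at pH 4.5 (citrate, Tween-20): 2 nM enzyme, 80 uM 4-MU-alpha-galactoside, 20 min room temperature, NaOH/glycine stop. Titration 0.7 nM to 77 uM, data normalized to no-enzyme and full-activity controls, Hill-fitted AC50.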

[2] = biological target: alpha-glucosidase (Oryza sativa, rice) (UniProt Q653V4); assay: Counterscreen for Glucocerebrosidase Inhibitors: qHTS Assay for Rice alpha-Glucosidase at pH 5.0 (AID 997)
Method in brief: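 Endpoint fluorogenic assay at pH 5.0: compounds (0.7 nM to 77 uM) titrated against 4 nM rice enzyme and 400 uM 4-MU-alpha-glucoside for 20 min at room temperature; NaOH/glycine stop, read ex 365/em 440 nm, Hill-fitted AC50.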

[3] = biological target: Alpha-galactosidase (Coffea arabica) (UniProt Q42656); assay: Counterscreen for Glucocerebrosidase Inhibitors: qHTS Assay for Coffee Bean alpha-Galactosidase at pH 5.9 (AID 998)
Method in brief: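 In 50 mM citric acid pH 5.9 with 0.005% Tween-20, coffee bean enzyme hydrolyses 80 uM 4-MU alpha-D-galactopyranoside over 20 min at RT. Activity is normalized to controls; AC50 comes from Hill-modelled concentration-response data.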

[4] = Validation of Assay for Modulators of Lamin A Splicing (AID 1459; active = well fitted curve in the direction sought with a large enough effect in the signal ratio; the % refers to the signal ratio;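 also: cells exposed to compound for two days before reading; ratio rise marks activators and ratio drop marks inhibitors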)
Method in brief: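 Splicing correction is reported by an EGFP-containing lamin A minigene in stably transfected S3 HeLa cells, while DsRed2 controls for viability and nonspecific signal. Cells are exposed to compounds for 48 hrs before the GFP over RFP ratio is taken.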

[5] = Counterscreen for APE1 Inhibitors: Fluorescent Dye Displacement Validation Assay (AID 1707); also: potency is read from the fitted curve at half-maximal effect
Method in brief: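 Counterscreen flags promiscuous DNA binders: compounds displacing ThO from duplex DNA (abasic THF site, 50 nM) reduce 540 nm emission (480 nm excitation). ThO 250 nM final; Tris-HCl pH 7.5 with NaCl, MgCl2 and Tween-20.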

[6] = biological target: Endonuclease 4 (Escherichia coli (strain K12)) (UniProt P0A6C1); assay: Counterscreen for APE1 Inhibitors: qHTS Validation Assay for Inhibitors of Endonuclease IV (AID 1708)
Method in brief: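 Enzyme (2 nM) + compound, 15 min RT; add 50 nM TAMRA/BHQ-2 THF-site dsDNA; kinetic read ex525/em598, 3 reads/60 s; activity = read 3 − read 1. Buffer Tris pH 7.5, 50 mM NaCl, 2 mM MgCl2, DTT, Tween-20.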

[7] = qHTS Assay for Lipid Storage Modulators (AID 1519; calls by dose curve); conditions: Drosophila S3 cells, BODIPY lipid droplet/cell ratio, laser cytometry, cells loaded with oleic acid
Method in brief: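 Cells seeded at 5,000 per well were treated with compounds over a concentration series and loaded with oleic acid (400 uM, as added). Lipid droplet fluorescence (488 nm excitation, 500-530 nm channel) was read by laser-scanning cytometry and normalized to 20 uM Triacsin C.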

[8] = biological target: DNA repair nuclease/redox regulator APEX1 (Homo sapiens) (UniProt P27695); assay: qHTS Validation Assay for Inhibitors of the Human Apurinic/apyrimidinic Endonuclease 1 (APE1) (AID 1705;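 also: TAMRA fluorescence gain over two minutes as APE1 cuts a quenched THF abasic duplex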)
Method in brief: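 Endonuclease activity of human APE1 is followed as dequenching when the enzyme incises a tetrahydrofuran abasic site in a short duplex labelled 5'-TAMRA/3'-BHQ-2 (50 nM final), after 15 min enzyme–compound preincubation at room temperature.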

[9] = measured here: cell count channel max response
[10] = measured here: lipid channel max response

Sequence of Alpha-galactosidase A (Homo sapiens) (P06280 whole entry, looked up): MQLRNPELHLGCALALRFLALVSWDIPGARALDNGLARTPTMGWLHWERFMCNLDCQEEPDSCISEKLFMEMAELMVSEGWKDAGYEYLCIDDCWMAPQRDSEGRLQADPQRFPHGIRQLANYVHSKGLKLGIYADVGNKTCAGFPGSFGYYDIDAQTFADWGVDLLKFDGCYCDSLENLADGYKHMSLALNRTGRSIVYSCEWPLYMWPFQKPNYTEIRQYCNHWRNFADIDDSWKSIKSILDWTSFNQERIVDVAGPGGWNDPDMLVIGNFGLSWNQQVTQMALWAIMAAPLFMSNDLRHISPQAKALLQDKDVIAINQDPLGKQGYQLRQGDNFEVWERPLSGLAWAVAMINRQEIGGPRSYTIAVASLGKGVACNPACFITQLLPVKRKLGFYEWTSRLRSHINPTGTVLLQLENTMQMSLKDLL
Sequence of Alpha-galactosidase (Coffea arabica) (Q42656 whole entry, looked up): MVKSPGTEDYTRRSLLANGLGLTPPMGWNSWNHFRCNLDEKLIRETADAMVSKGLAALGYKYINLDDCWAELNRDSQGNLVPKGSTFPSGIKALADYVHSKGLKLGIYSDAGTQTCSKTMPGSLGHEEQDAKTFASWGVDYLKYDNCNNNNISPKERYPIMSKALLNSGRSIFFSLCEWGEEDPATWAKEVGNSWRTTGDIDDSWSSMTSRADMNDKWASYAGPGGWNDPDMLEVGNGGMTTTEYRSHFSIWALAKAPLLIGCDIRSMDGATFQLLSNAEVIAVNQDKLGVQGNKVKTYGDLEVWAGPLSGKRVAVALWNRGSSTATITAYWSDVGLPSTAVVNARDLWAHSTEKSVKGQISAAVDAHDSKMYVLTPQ
Sequence of DNA repair nuclease/redox regulator APEX1 (Homo sapiens) (P27695 whole entry, looked up): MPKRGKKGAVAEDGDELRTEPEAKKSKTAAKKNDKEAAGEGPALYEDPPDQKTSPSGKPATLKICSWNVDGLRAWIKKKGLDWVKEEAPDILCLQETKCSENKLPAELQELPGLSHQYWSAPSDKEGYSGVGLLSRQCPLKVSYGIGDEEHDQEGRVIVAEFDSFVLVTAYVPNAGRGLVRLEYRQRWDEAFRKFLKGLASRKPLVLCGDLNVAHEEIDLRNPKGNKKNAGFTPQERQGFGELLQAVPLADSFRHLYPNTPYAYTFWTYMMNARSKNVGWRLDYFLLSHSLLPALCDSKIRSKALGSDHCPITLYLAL

Which outcome [1] does the source give for COc1ccc2[nH]cc(CCN)c2c1 here?
Its outcome is “inactive”.

What about the outcome [2] of the same compound?
The outcome was “inactive”.

What about the outcome [3] of the same compound?
Its outcome is “inactive”.

What about the outcome [4] of the same compound?
The outcome was “inactive”.

And the Potency [5]?
Its Potency is “inactive”.

And the Potency [6]?
The Potency was “inactive”.

What does the source list for CCC(=O)O[C@@](Cc1ccccc1)(c1ccccc1)[C@@H](C)CN(C)C?
activity change, negative = inhibition ([7]; at 25.7 µM (top of the series)): -2.5% (inactive); max response [7, 9]: -5.05%; max response [7, 10]: -7.97%

For CN1CC[C@@]2(C)c3cc(O)ccc3N(C)C12 (stereo partly specified), which Potency [8] is on record?
The Potency was “inactive”.

What about the Potency [5] of the same compound?
Its Potency is “inactive”.

What about the Potency [6] of the same compound?
The Potency was “inactive”.

Which Potency [5] does the source give for CCCCCCC(C)(C)c1ccc([C@@H]2C[C@H](O)CC[C@H]2CCCO)c(O)c1 here?
Its Potency is “inactive”.

With CNC(=O)OCC[N+](C)(C)C as the compound, how does the outcome [1] read?
The outcome was “inactive”.

And the outcome [2]?
The outcome was “inactive”.

What about the outcome [3] of the same compound?
The outcome was “inactive”.

What about the outcome [4] of the same compound?
Its outcome is “inactive”.

And the Potency [5]?
Its Potency is “inactive”.

What about the Potency [6] of the same compound?
The Potency was “inactive”.

With C[C@H](N)CN1CCc2ccc(Br)cc21 as the compound, how does the outcome [1] read?
The outcome was “inactive”.

What about the outcome [2] of the same compound?
The outcome was “inactive”.

What about the outcome [3] of the same compound?
Its outcome is “inactive”.

And the activity change, negative = inhibition ([7]; at 57.5 µM (top of the series))?
The activity change, negative = inhibition was 0.866% (inactive).

And the max response [7, 9]?
The max response was -15.5%.

And the max response [7, 10]?
The max response was -16.4%.

And the Potency [8]?
The Potency was “inactive”.

And the Potency [5]?
Its Potency is “inactive”.

Which results are given for CNc1ccc2oc(C[C@H]3O[C@@]4(CC[C@H]3C)O[C@H]([C@H](C)C(=O)c3ccc[nH]3)[C@H](C)C[C@H]4C)nc2c1C(=O)O?
Potency [8]: inactive; Potency [5]: inactive

For Cc1cc(C)cc(C(=O)OC2C[C@H]3CC[C@@H](C2)N3C)c1 (stereo partly specified), which activity change, negative = inhibition ([7]; at 57.5 µM (top of the series)) is on record?
Its activity change, negative = inhibition is 3% (inactive).

What about the max response [7, 9] of the same compound?
Its max response is -0.988%.

What about the max response [7, 10] of the same compound?
The max response was 4.22%.

Which activity change, negative = inhibition ([7]; at 57.5 µM (top of the series)) does the source give for NC(Cc1ccc(N(CCCl)CCCl)cc1)C(=O)O (stereo unspecified) here?
The activity change, negative = inhibition was 5.85% (inactive).

What about the max response [7, 9] of the same compound?
Its max response is 17.5%.

What about the max response [7, 10] of the same compound?
The max response was 28.4%.

What about the Potency [8] of the same compound?
Its Potency is “inactive”.

What about the Potency [5] of the same compound?
Its Potency is “inactive”.

What about the Potency [6] of the same compound?
The Potency was “inactive”.

With C[C@@H](Cc1ccccc1)NCCC(c1ccccc1)c1ccccc1 as the compound, how does the activity change, negative = inhibition ([7]; at 25.7 µM (top of the series)) read?
Its activity change, negative = inhibition is -10.7% (inactive).

What about the max response [7, 9] of the same compound?
The max response was -11.9%.

What about the max response [7, 10] of the same compound?
The max response was -23.1%.

With C[C@@H]1O[C@H](C[N+](C)(C)C)CS1 as the compound, how does the outcome [1] read?
Its outcome is “inactive”.

What about the outcome [2] of the same compound?
Its outcome is “inactive”.

And the outcome [3]?
The outcome was “inactive”.

What about the outcome [4] of the same compound?
The outcome was “inactive”.

And the Potency [5]?
Its Potency is “inactive”.

And the Potency [6]?
The Potency was “inactive”.

For Clc1ccc(Cl)cc1, which activity change, negative = inhibition ([7]; at 57.5 µM (top of the series)) is on record?
The activity change, negative = inhibition was 0.214% (inactive).

And the max response [7, 9]?
The max response was 8.86%.

And the max response [7, 10]?
Its max response is 11.5%.

What does the source list for CC1(C(=O)O)C2CCC(O2)C1(C)C(=O)O (stereo unspecified)?
Potency [8]: inactive; Potency [5]: inactive; Potency [6]: inactive

With CN1[C@@H]2CC[C@H]1CC(OC1c3ccccc3CCc3ccccc31)C2 (stereo partly specified) as the compound, how does the activity change, negative = inhibition ([7]; at 25.7 µM (top of the series)) read?
The activity change, negative = inhibition was -3.36% (inactive).

And the max response [7, 9]?
The max response was -5.63%.

What about the max response [7, 10] of the same compound?
Its max response is -11.3%.

With CCS(=O)(=O)Nc1cccc(C(=C2CCCCC2)c2cnc[nH]2)c1 as the compound, how does the outcome [1] read?
The outcome was “inactive”.

What about the outcome [2] of the same compound?
The outcome was “inactive”.

What about the outcome [3] of the same compound?
Its outcome is “inactive”.

And the activity change, negative = inhibition ([7]; at 57.5 µM (top of the series))?
The activity change, negative = inhibition was 1.44% (inactive).

And the max response [7, 9]?
The max response was 56.8%.

And the max response [7, 10]?
Its max response is 58%.

What about the Potency [8] of the same compound?
Its Potency is “inactive”.

What about the Potency [5] of the same compound?
The Potency was “inactive”.

What does the source list for CN1C2CCC1CC(OC(c1ccccc1)c1ccc(Cl)cc1)C2 (stereo unspecified)?
activity change, negative = inhibition ([7]; at 57.5 µM (top of the series)): 0.923% (inactive); max response [7, 9]: -27.9%; max response [7, 10]: -25.4%; Potency [8]: inactive; Potency [5]: inactive

With NCCc1ccc(S(=O)(=O)F)cc1 as the compound, how does the outcome [1] read?
The outcome was “inactive”.

And the outcome [2]?
Its outcome is “inactive”.

And the outcome [3]?
Its outcome is “inactive”.

What about the outcome [4] of the same compound?
The outcome was “inactive”.

And the Potency [5]?
Its Potency is “inactive”.

What about the Potency [6] of the same compound?
The Potency was “inactive”.

With CC(=O)c1c(O)c(C)c(O)c(Cc2c(O)c3c(c(C(=O)/C=C/c4ccccc4)c2O)OC(C)(C)C=C3)c1O as the compound, how does the activity change, negative = inhibition ([7]; at 57.5 µM (top of the series)) read?
The activity change, negative = inhibition was 1.99% (inactive).

What about the max response [7, 9] of the same compound?
Its max response is 24.5%.

And the max response [7, 10]?
Its max response is 25.8%.

What about the Potency [8] of the same compound?
The Potency was “inactive”.

And the Potency [5]?
The Potency was 2240 nM (active).

And the Potency [6]?
The Potency was “inactive”.

With NC(N)=Nc1ccc2[nH]c3c(c2c1)C[C@@]1(O)[C@H]2Cc4ccc(O)c5c4[C@@]1(CCN2CC1CC1)[C@H]3O5 as the compound, how does the activity change, negative = inhibition ([7]; at 57.5 µM (top of the series)) read?
Its activity change, negative = inhibition is -5.63% (inactive).

And the max response [7, 9]?
Its max response is -1.13%.

And the max response [7, 10]?
Its max response is -6.88%.

And the Potency [5]?
Its Potency is “inactive”.

And the Potency [6]?
The Potency was “inactive”.

For NC(CCCCCP(=O)(O)O)C(=O)O (stereo unspecified), which activity change, negative = inhibition ([7]; at 57.5 µM (top of the series)) is on record?
The activity change, negative = inhibition was 0.489% (inactive).

And the max response [7, 9]?
Its max response is -0.44%.

And the max response [7, 10]?
The max response was -0.15%.

And the Potency [5]?
The Potency was “inactive”.

What about the Potency [6] of the same compound?
Its Potency is “inactive”.
